The source made the active and inactive calls.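 The calls were made as follows: active = percent response above 42, roughly 3 SD of non-fluorescent test compounds; inactive = the rest.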

This assay deals with Beta-2 adrenergic receptor (Homo sapiens) (UniProt P07550). The assay can be described thus: beta2AR agonists driving receptor internalization, pilot screen, cell-based, FAP fluorogen, flow cytometry, validation set (AID 504459).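 Also: agonist-driven loss of surface beta2AR via internalization measured by FAP dye flow cytometry; reference of the scale not given here.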 To be noted: Am2.2-beta2AR cells, FAP surface receptor flow cytometry; at 10 µM; hits give high values. Background: Flow cytometry measures light scatter and fluorescence of single cells or particles in a stream.
Chain of Beta-2 adrenergic receptor (Homo sapiens) (P07550 whole entry, looked up): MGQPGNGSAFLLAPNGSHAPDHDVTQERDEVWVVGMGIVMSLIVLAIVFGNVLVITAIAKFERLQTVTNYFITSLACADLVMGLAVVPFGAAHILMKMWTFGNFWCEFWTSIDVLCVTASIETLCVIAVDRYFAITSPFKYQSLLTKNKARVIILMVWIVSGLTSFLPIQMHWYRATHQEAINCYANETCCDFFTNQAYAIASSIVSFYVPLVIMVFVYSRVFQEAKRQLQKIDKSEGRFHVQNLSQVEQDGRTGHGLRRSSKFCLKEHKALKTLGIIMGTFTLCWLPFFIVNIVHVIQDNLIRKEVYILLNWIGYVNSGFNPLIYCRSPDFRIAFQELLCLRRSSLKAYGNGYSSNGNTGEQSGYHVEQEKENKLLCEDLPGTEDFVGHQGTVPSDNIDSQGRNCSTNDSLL
On to `CCN(CC)C(=O)N1CCN(C)CC1`, for which the response is -0.51% (inactive). For the compound `CC1(C)[C@@H](O)CC[C@]2(C)[C@H]3C(=O)C=C4[C@@H]5C[C@@](C)(C(=O)O)CC[C@]5(C)CC[C@@]4(C)[C@]3(C)CC[C@@H]12`, the response was 7.4% (inactive). The value for `O=C(Nc1ccc(Cl)cn1)Nc1ccccc1Cl` was -0.99% (inactive); that for `COc1c(C=O)c(CCN(C)C(=O)c2ccc(F)cc2)cc2c1OCO2` was -22.5% (inactive). The value for `COc1ccc(C2C3=C(CC(C)(C)CC3=O)N(C)C3=C2C(=O)CC(C)(C)C3)cc1` was -20.5% (inactive). The value for `CC(C)(Sc1cc(C(C)(C)C)c(O)c(C(C)(C)C)c1)Sc1cc(C(C)(C)C)c(O)c(C(C)(C)C)c1` was 1.22% (inactive). Consider `CC(=O)NC(NC(=S)N1CCCCCC1)C(Cl)(Cl)Cl` (stereo not given), for which the response is 2.95% (inactive). With `Cc1ccc2c(CC(=O)O)coc2c1` the figure was -1.64% (inactive). The value for `COc1cccc(N2C(=O)CC(c3c[nH]c4ccccc34)C2=O)c1` (stereo not given) was 12% (inactive); that for `CC1(CC(=O)Nc2ccccc2)NC(=S)N(c2ccccc2)N1` (stereo not given) was -7.2% (inactive). The value for `O=c1nc2n(c3c1oc1ccccc13)Cc1ccccc1-2` was -25.7% (inactive); that for `COC(=O)c1ccc(NC(=O)C23CCC(C)(C(=O)O2)C3(C)C)cc1` (stereo not given) was -24.2% (inactive); that for `c1cnc(N2CCN(Cc3ccc4c(c3)OCO4)CC2)nc1` was 2.78% (inactive). As for `CCOC(=O)C1=C(N)Oc2c(c(=O)[nH]c3ccccc23)C1c1ccccc1` (stereo not given), the response is 3.69% (inactive). The value for `CCOc1ccc2[nH]c3c(=O)n(CCc4ccc(OC)cc4)cnc3c2c1` was 0.24% (inactive); that for `CC(=O)OC(C)C[N+](C)(C)C` (stereo not given) was -16.2% (inactive); that for `CNc1c2c(nn1C)CCCC2` was 1.87% (inactive). With `O=C(CN1C(=O)/C(=C/c2cccc(Br)c2)SC1=S)Nc1cccnc1` the figure was -8.62% (inactive). The value for `N/C(Cc1ccc(Cl)cc1Cl)=N\OC(=O)c1ccc(Br)o1` was 6.81% (inactive); that for `O=C(c1ccco1)N1CCCN(Cc2nc(-c3ccc4c(c3)OCO4)no2)CC1` was -9.4% (inactive). Regarding `Cc1ccc2c(c1)C(O)(C1COC(C)(C)CC1=O)C(=O)N2C` (stereo not given), the response was -0.64% (inactive). For the compound `CC(C)(C)C(=O)N1CCCC1C(=O)O` (stereo not given), the response was -4.87% (inactive).

As for `COc1ccc(C2NC(=O)c3ccccc3O2)c(OC)c1OC` (stereo not given), the response is -12.7% (inactive). With `CC(C(=O)O)c1cccc(C(=O)c2ccccc2)c1` (stereo not given) the figure was 6.64% (inactive); with `C[N+]1(C2CCC3CCCC2C3O)CCCCC1` (stereo not given), -9.71% (inactive). The value for `CCc1cc(=O)oc2cc3occ(-c4ccc(OC)c(F)c4)c3cc12` was 25.5% (inactive). Take `COC(=O)[C@H]1[C@H]2C[C@@H]3c4[nH]c5cc(OC)ccc5c4CCN3C[C@H]2C[C@@H](OC(=O)c2ccc(N)cc2)[C@@H]1OC`: the response was -18.1% (inactive). For `O=C(CN1CCN(Cc2ccccc2)CC1)N1CCCc2c1c(=O)oc1ccc(O)cc21`, the response was -14.1% (inactive). With `CCOc1ccc2ccccc2c1C(=O)N[C@@H]1C(=O)N2[C@@H]1SC(C)(C)[C@@H]2C(=O)O`, the response is 1.55% (inactive). With `COc1ccccc1N1CCN(CC(O)COc2cccc3ccccc23)CC1` (stereo not given) the figure was -24.7% (inactive); with `C[C@]12CC[C@@H]3c4ccc(O)cc4[C@@H](O)C[C@H]3[C@@H]1CC[C@@H]2O`, -0.21% (inactive). The value for `O[C@H]1COC2C1OC[C@@H]2O` (stereo not given in full) was -28.6% (inactive); that for `O=C(NCCO)c1ccc(Cl)c(Cl)c1` was -1.25% (inactive); that for `O=C(Nc1ccc(C(=O)NC2CCCCC2)cc1)c1cccnc1` was -3.04% (inactive).

As for `CC(=O)Oc1ccc(C(c2ccc(OC(C)=O)cc2)c2ccccn2)cc1`, the response is -25.8% (inactive).

`CC(CCc1ccccc1)NC(=O)/C=C/c1ccccc1` (stereo not given): the response was -12.9% (inactive). The value for `Cc1ccc2nc(NC3=NC(CC(=O)O)C(=O)N3)nc(C)c2c1` (stereo not given) was -2.27% (inactive). `O=C(NC(Nc1ccccn1)C(Cl)(Cl)Cl)c1ccccc1` (stereo not given): the response is 1.87% (inactive). With `NC(N)=N/N=C/c1cccc(Cl)c1Cl` the figure was 22.4% (inactive).

Consider `COc1ccccc1C(=O)Oc1ccc2c(c1)O/C(=C\c1ccncc1)C2=O`, for which the response was -22.5% (inactive).

The record behind these values is PubChem BioAssay.
